# Measured values reported in PubChem BioAssay (NCATS).
# Records with an inconclusive call do not appear. Calls of active or inactive are those of the source. Calls come from the whole dose curve; as a rule, active = well fitted inhibition curve with a large enough effect; inconclusive = small, poorly fitted or top-dose-only effect, or effect the other way; inactive = flat fitted curve, though single readings scatter. Peptide text beside a SMILES is read from it.
# Target: ATP-dependent 6-phosphofructokinase (Trypanosoma brucei brucei) (UniProt O15648)
# Experiment: qHTS Assay to Find Inhibitors of T. brucei phosphofructokinase: hit validation (AID 492961);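 note: luminescence reports ADP formed as PFK phosphorylates fructose-6-phosphate with ATP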
# Conditions: T. brucei PFK, ADP-Glo luminescence; series mostly up to 51.4 µM
# In short: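 Inhibition of parasite PFK is measured as reduced ADP formation, quantified via luciferase after ATP depletion. Assay used 0.1 mM ATP, 0.5 mM F6P, 1.25 nM enzyme, 45 min incubation.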
# Chain of ATP-dependent 6-phosphofructokinase (Trypanosoma brucei brucei) (O15648 whole entry, looked up): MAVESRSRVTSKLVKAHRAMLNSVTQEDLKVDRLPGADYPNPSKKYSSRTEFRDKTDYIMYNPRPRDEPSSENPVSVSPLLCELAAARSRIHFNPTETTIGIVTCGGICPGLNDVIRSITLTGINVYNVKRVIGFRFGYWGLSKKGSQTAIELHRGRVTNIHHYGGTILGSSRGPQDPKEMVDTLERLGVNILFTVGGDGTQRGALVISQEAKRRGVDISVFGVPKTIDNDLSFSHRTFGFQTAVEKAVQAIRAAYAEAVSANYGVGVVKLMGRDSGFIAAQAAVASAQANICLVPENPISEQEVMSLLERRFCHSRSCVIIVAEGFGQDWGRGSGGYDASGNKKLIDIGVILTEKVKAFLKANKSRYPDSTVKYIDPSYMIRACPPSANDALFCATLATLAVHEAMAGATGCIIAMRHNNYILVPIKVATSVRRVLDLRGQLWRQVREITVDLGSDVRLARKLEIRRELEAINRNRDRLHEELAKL
row,Structure (SMILES),outcome
1,C=CCc1cc(OC)c(O)c(C(=O)NCCO)c1,inactive
2,CCC(C)(Oc1ccc(C2(c3ccc(OC(C)(CC)C(=O)O)cc3)CCCCC2)cc1)C(=O)O (centres undefined),inactive
3,CCCCCCCCCCCCCCCCCCCCCCO,inactive
4,COC1=C(OC)C(=O)C(CCCCCCCCCCO)=C(C)C1=O,inactive
5,N[C@@H](Cc1cc(I)c(Oc2cc(I)c(O)c(I)c2)c(I)c1)C(=O)O,inactive
6,CC1=C(C)C(=O)C(C(CCCCCC(=O)O)c2ccccc2)=C(C)C1=O (centres undefined),inactive
7,CCCCC(CC)COC(=O)C(C#N)=C(c1ccccc1)c1ccccc1 (centres undefined),inactive
8,CC(S)C(=O)NCC(=O)O (centres undefined),inactive
9,Cc1ncc([N+](=O)[O-])n1CC(C)O (centres undefined),inactive
10,Cc1cc(=O)oc2cc(O)ccc12,inactive
11,O=C(NCCO[N+](=O)[O-])c1cccnc1,inactive
12,CN1CCC(=C2c3ccccc3CCc3sccc32)CC1,inactive
13,O=C(O)c1cn(-c2ccc(F)cc2)c2cc(N3CCNCC3)c(F)cc2c1=O,inactive
14,COC(=O)[C@H](Cc1ccccc1)NC(=O)[C@@H](N)CC(=O)O (H-Asp-Phe-OMe),inactive
15,C[C@]12CCC(=O)C=C1CC[C@@H]1[C@H]2[C@@H](O)C[C@@]2(C)[C@H]1CC[C@]2(O)C(=O)CO,inactive
16,O=C(NC(Cc1cc(=O)[nH]c2ccccc12)C(=O)O)c1ccc(Cl)cc1 (centres undefined),inactive
17,C[Se]CCC(N)C(=O)O (centres undefined),inactive

row,Structure (SMILES),outcome
1,CC(C)[C@H](N)C(=O)OCCOCn1cnc2c(=O)[nH]c(N)nc21,inactive
2,Cc1nc(Nc2ncc(C(=O)Nc3c(C)cccc3Cl)s2)cc(N2CCN(CCO)CC2)n1,inactive
3,O=C(OC1C[C@H]2CC[C@@H](C1)[N+]21CCCC1)C(O)(c1ccccc1)c1ccccc1 (some centres undefined),inactive
4,Clc1ccc(C(Cn2ccnc2)OCc2ccsc2Cl)c(Cl)c1 (centres undefined),inactive
5,C=C(c1ccc(C(=O)O)cc1)c1cc2c(cc1C)C(C)(C)CCC2(C)C,inactive
6,CS(=O)(=O)OCCCCOS(C)(=O)=O,inactive
7,CC(C)c1ccc2oc3nc(N)c(C(=O)O)cc3c(=O)c2c1,inactive
8,CN(C)C(=O)COC(=O)Cc1ccc(OC(=O)c2ccc(N=C(N)N)cc2)cc1,inactive
9,CC1(C)CCC(C)(C)c2cc(NC(=O)c3ccc(C(=O)O)cc3)ccc21,inactive
10,Cc1ccc(NC(=O)c2ccc(CN3CCN(C)CC3)cc2)cc1Nc1nccc(-c2cccnc2)n1,inactive
11,CCN(CC)CCOc1ccc(Cc2ccccc2)cc1,inactive
12,Cc1cccc(C)c1OCC(=O)N[C@@H](Cc1ccccc1)[C@@H](O)C[C@H](Cc1ccccc1)NC(=O)[C@H](C(C)C)N1CCCNC1=O,inactive
13,N=C(N=C(N)N)N1CCOCC1,inactive
14,CC(C)(S)[C@@H](N)C(=O)O,inactive
15,CCCCN(CCCC)CCC(O)c1cc2c(Cl)cc(Cl)cc2c2cc(C(F)(F)F)ccc12 (centres undefined),inactive
16,Cc1cc(C2CCCCC2)n(O)c(=O)c1,inactive
17,Cc1c(C(=O)NN2CCCCC2)nn(-c2ccc(Cl)cc2Cl)c1-c1ccc(Cl)cc1,inactive
